According to PubChem BioAssay AID651601 (Sanford-Burnham Center for Chemical Genomics, 2012):
The source made the active and inactive calls.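 Rule for the calls: active = CXCR6 mean IC50 below 15 µM, and neither CCR6 nor CXCR5 mean IC50 under five times that; inactive = the rest.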

Molecular target: C-C chemokine receptor type 6 (Homo sapiens) (UniProt P51684)
Assay: antagonist selectivity across CCR6, CXCR5 and CXCR6 – cell-based, CHO-K1 PathHunter beta-arrestin, luminescence, selectivity assay for CXCR6 antagonist project, profiling panel (AID 651601)
Settings: antagonist mode, mean of runs

Chain of C-C chemokine receptor type 6 (Homo sapiens) (P51684 whole entry, looked up): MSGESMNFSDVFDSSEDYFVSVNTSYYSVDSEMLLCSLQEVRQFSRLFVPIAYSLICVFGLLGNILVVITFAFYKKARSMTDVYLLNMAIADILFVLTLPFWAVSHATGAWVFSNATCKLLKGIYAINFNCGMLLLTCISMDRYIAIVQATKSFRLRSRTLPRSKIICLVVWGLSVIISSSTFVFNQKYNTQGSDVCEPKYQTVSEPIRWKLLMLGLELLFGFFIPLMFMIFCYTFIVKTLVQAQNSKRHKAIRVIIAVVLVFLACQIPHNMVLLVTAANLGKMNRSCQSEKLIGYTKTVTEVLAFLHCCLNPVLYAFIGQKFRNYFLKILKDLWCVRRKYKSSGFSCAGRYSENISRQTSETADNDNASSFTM

outcome, inactive:
COc1cccc(C(=O)NC2CC3CCCC(C2)N3CC(=O)Nc2ccccc2C(F)(F)F)c1 (stereo unspecified)
CN(C)c1ccc(NC(=O)CN2C3CCCC2CC(NC(=O)c2ccccc2)C3)cc1 (stereo unspecified)
COc1cc(C(=O)NC2CC3CCCC(C2)N3CC(=O)Nc2ccccc2)cc(OC)c1OC (stereo unspecified)
O=C(CN1C2CCCC1CC(NC(=O)c1ccccc1)C2)Nc1ccccc1C(F)(F)F (stereo unspecified)
COc1cccc(C(=O)NC2CC3CCCC(C2)N3CC(=O)Nc2ccc(N(C)C)cc2)c1 (stereo unspecified)
O=C(CN1C2CCCC1CC(NC(=O)c1ccccc1)C2)Nc1ccccc1 (stereo unspecified)
